Screen size: about 420,000 compounds; about 64,000 (15%) were called active. Not shown: some 27% with an inconclusive outcome. Calls follow the shape of the dose curve; as a rule, active = well fitted inhibition curve with a large enough effect; inconclusive = small, poorly fitted or top-dose-only effect; inactive = flat fitted curve, though single readings scatter. Only a sample is shown.
Assay: qHTS for Inhibitors of human tyrosyl-DNA phosphodiesterase 1 (TDP1): qHTS in cells in absence of CPT; also: nearly all actives have a fitted effect of over 55% in size
Conditions: DT40 Tdp1-/- hTDP1 cells, no CPT, ATP luminescence, 48 h; activity change, negative = growth inhibition: at 46.2 µM (top of the series)
From the text: Human tyrosyl-DNA phosphodiesterase 1 (TDP1) is a novel repair gene, and we propose to use it as a new target for anticancer drug development. TDP1 is not an essential protein, but under treatment with topoisomerase I poison (camptothecin: CPT), TDP1 works as a critical factor for cell survival. To directly identify novel TDP1 inhibitors active in a cellular environment, we have knocked-out the Tdp1 gene in chicken DT40 cells (Tdp1-/-) and generated a complemented counterpart cells that contains a stable transfection of the human TDP1 gene (Tdp1-/-;hTDP1 cells). For the primary screen, Tdp1-/-;hTDP1 cells will be exposed to small molecules in the presence or absence of CPT, and their growth kinetics will be evaluated after 48 hours by measuring ATP activity. […] The hit compounds will then be evaluated in the presence or absence of CPT using Tdp1-/- cells. […] In tertiary assays, biochemical gel-based assays will be used to assess whether the hit compounds specifically target TDP1.
To this end, we have screened this cell line against the MLSMR in two primary screens. In one screen we add CPT and in the other we screen in the absence of CPT; this AID represents the screen where CPT was absent.
NIH Chemical Genomics Center [NCGC]
NIH Molecular Libraries Probe Centers Network [MLPCN]
Assay Submitter (PI): Yves Pommier, NCI
DT40-hTDP1 cells without 20 nM Camptothecin (add 20 microL of DMSO in 1 L of cell culture medium) were dispensed at 400 cells/5microL/well in tissue culture treated 1536-well white wall/solid bottom assay plates (Greiner Bio-One North America, NC, U.S.A.) using a Multidrop Combi 8 channel dispenser (Thermo Fisher, Waltham, MA, USA). 23 nL compounds and controls were transferred using the pin tool (Kalypsys, San Diego, CA, USA) to the assay plates. The assay plates were then incubated at 37 masculineC for a minimum 48 hr. Three microL of Cell Titer Glo solution was added to the plates and incubated at RT in dark for 30 min. Luminescence was read using ViewLux (Perkin Elmer) with 1 sec exposure slow speed, high gain and 2x binning.
% is scaled to controls: 0 for no effect and ±100 for the full control effect; potency is read from the fitted curve at half-maximal effect.

Compound | activity change, negative = growth inhibition | Potency
Cc1ccc(NC(=O)CSc2nc3c([nH]c4ccccc43)c(=O)n2-c2ccccc2)cc1Cl |  | 23.1 µM (active)
COc1cccc(C2C(C(=O)Nc3ccc(C)cc3C)=C(C)Nc3c(C(=O)Nc4ccccc4)cnn32)c1 (centres undefined) | -24% (inactive) | 
CCOCCC(=O)Nc1ccc2c(c1)c(=O)n(C)n2-c1ccc2ccccc2c1 |  | 5.8 µM (active)
COc1ccccc1CC(=O)Nc1ccc(S(=O)(=O)N2CCCC2)cc1 | -1.81% (inactive) | 
O=C(CNC(c1ccccc1)c1ccccc1)Nc1ccc(F)cc1 | -23.5% (inactive) | 
CN(Cc1cc2cc(F)ccc2[nH]1)Cc1nc(-c2cnccn2)no1 | -4.72% (inactive) | 
Cc1ccc(-c2nc3ccc(Cl)cn3c2Cc2ccccc2)cc1 |  | 20.6 µM (active)
Cc1cc(NC(=O)COC(=O)c2ccc(F)c(S(=O)(=O)N3CCOCC3)c2)no1 | 0.35% (inactive) | 
Cc1nn(-c2ccccc2)c(C)c1NC(=O)COC(=O)c1cc(Cl)ccc1O | -6.13% (inactive) | 
COc1ccc(C(=O)COC(=O)c2ccc([N+](=O)[O-])s2)cc1OC | -8.4% (inactive) | 
CCOc1ccc(NC(=O)Cn2c(C)ccc(C#N)c2=O)cc1 | 0.582% (inactive) | 
Cc1ccc2nc3n(c(=O)c2c1)CCC3 | -1.96% (inactive) | 
C[N+]1(CC(=O)c2cccs2)CCOCC1 | -7.74% (inactive) | 
CCOC(=O)c1cc2c(nc1NC(=S)Nc1ccccc1)CC(C)(CC)OC2 (centres undefined) | 4.78% (inactive) | 
FC(F)(F)c1ccccc1-c1cc(NCc2ccccc2)ncn1 |  | 9.2 µM (active)
CCOc1ccc(N(C)S(=O)(=O)c2cnc[nH]2)cc1 | -8.49% (inactive) | 
CCNC(=O)C1(C)CCN(C(=O)c2ccccc2)C1 (centres undefined) | -2.76% (inactive) | 
Cc1ccc(C(CC(=O)O)Nc2nc(N3CCCCC3)nc(N3CCCCC3)n2)cc1 (centres undefined) | -18.1% (inactive) | 
CCOC(=O)c1c(C)[nH]c(C)c1S(=O)(=O)NCC(=O)NCc1cccc(C)c1 | -10.1% (inactive) | 
CCOC(=O)N1CCN(C(=O)C(C)NC(=O)c2ccco2)CC1 (centres undefined) | 1.25% (inactive) | 
O=C(c1ccc2c(c1)OCO2)N1CCOCC1 | 0.596% (inactive) | 
CCOC(=O)C1CCCN(C(=O)C2CCN(c3nnc(-n4cccc4)s3)CC2)C1 (centres undefined) | -25.4% (inactive) | 
N[C@H]1CN(c2c(F)cc3c(=O)c(C(=O)O)cn(C4C[C@H]4F)c3c2Cl)CC12CC2 (some centres undefined) | -27.3% (inactive) | 
COc1ccc2c(c1)c1nc3n(c(=O)c1n2CC(=O)Nc1ccccc1)CCS3 | -22.7% (inactive) | 
CCCN1C2CCCC1CC(NC(=O)c1cccc(OC)c1)C2 (centres undefined) | -4.33% (inactive) | 
CSc1ccccc1C(=O)OCC(=O)N1CCN(C(C)=O)CC1 | 3.66% (inactive) | 

Compound | activity change, negative = growth inhibition | Potency
CCc1ccccc1NC(=O)CN1CCN(C(=O)c2cc(C3CC3)nn2-c2ccccc2)CC1 |  | 23.1 µM (active)
CN(C)/C=C/c1c(C#N)c(=O)ncn1Cc1ccccc1 | 11.3% (inactive) | 
COc1ccc(N2C(=O)CC(Sc3n[nH]c(-c4ccc(C)cc4)n3)C2=O)cc1 (centres undefined) |  | 10.3 µM (active)
COc1cccc(/C=C/C(=O)Nc2ccc3c(c2)OCCO3)c1 | -13.1% (inactive) | 
NS(=O)(=O)c1ccc(CNC(=O)c2cc(S(=O)(=O)N3CCOCC3)ccc2N2CCCC2)cc1 | -12.6% (inactive) | 
COC(=O)NNC1=CC(=O)CC(C)(C)C1 | -5.15% (inactive) | 
Cc1ccccc1NC(=O)C(C)c1ccc(-c2ccccc2)c(F)c1 (centres undefined) |  | 16.4 µM (active)
CCCc1cc(=O)oc2c(C)c(O)c(CN3CCCCC3)cc12 | -0.456% (inactive) | 
CC(C)CCNC(=O)C1CCC(CNc2c(N3CCC(C)CC3)c(=O)c2=O)CC1 (centres undefined) | 4.09% (inactive) | 
CCn1c(SCC(=O)N2CCCC2=O)nc2ccccc21 | 9.74% (inactive) | 
OC[C@@H]1CN(C2CCCC2)C[C@H](n2cnc3c(NC4CCC4)ncnc32)O1 | -14.2% (inactive) | 
O=C(Nc1ccccc1Cl)NC1(C(=O)N2CCOCC2)CCCCC1 | -7.24% (inactive) | 
CCc1oc(-c2ccc(OC)cc2)c(C(=O)OCCCCCO)c1C(C)OCCO (centres undefined) |  | 16.4 µM (active)
CCOC(=O)c1sc(/N=C/C2=C(O)CC(C)(C)CC2=O)c(C(=O)OCC)c1C | 2.25% (inactive) | 
COc1cc(C(=O)Nc2ccc(OCc3cc(=O)n4ccc(C)cc4n3)cc2)cc(OC)c1OC | -9.6% (inactive) | 
COc1ccc(S(=O)(=O)N2CCOCC2)cc1NC(=O)CC1CC2CCC1C2 (centres undefined) | 1.4% (inactive) | 
CC1=C(C(=O)N2CCOCC2)CC(CC(=O)NCc2ccco2)C(=O)N1Cc1ccc(F)cc1 (centres undefined) | -16.3% (inactive) | 
O=S(=O)(NC1CCCCC1)c1ccc(F)c2ccccc12 | -15.1% (inactive) | 
CCCOc1ccc(-c2nc(N)n[nH]2)cc1 | -15.1% (inactive) | 
CCOC(=O)N1CCN(C(=O)C2CCN(Cc3ccc(OC)cc3OC)CC2)CC1 | -4.56% (inactive) | 
COC(=O)[C@H](CC(C)C)NC(=O)N1CCCCC1C (some centres undefined) | 3.98% (inactive) | 
CC(CCN1CCN=C1N(C)C)c1ccccc1 (centres undefined) | -10.3% (inactive) | 
CC(C)CCN1CCN(C/C=C/c2ccco2)CC1CCO (centres undefined) | 7.71% (inactive) | 
COCCN(C(=O)CSCc1ccc(C)cc1)c1c(N)n(CC(C)C)c(=O)[nH]c1=O | 20.3% (inactive) | 
Cc1oc(-c2ccccc2F)nc1CN1CCC(C(=O)NCCc2ccc(Cl)cc2)CC1 |  | 16.4 µM (active)
CCOc1ccc(C(=O)NCC(=O)N2CCCCCCC2)cc1OCC | 0.068% (inactive) | 

Compound | activity change, negative = growth inhibition | Potency
COc1ncnc2c1N=C1CC(C)(C)CC(N)=C1S2 | -20% (inactive) | 
CCn1c(CN2C(=O)CSc3ccccc32)n[nH]c1=S | -8.13% (inactive) | 
CC1CCN(C(NC(=O)c2ccco2)C(=O)c2ccccc2)CC1 (centres undefined) | -16.8% (inactive) | 
CC1CC(C)CN(C(=O)CCNC(=O)Cn2cnc3ccccc3c2=O)C1 (centres undefined) | -6.93% (inactive) | 
Cc1ccc2nc(/C(C#N)=C/c3ccc(-c4ccc(C(=O)OC(C)C)cc4)o3)[nH]c2c1 |  | 5.17 µM (active)
Cc1cccc(-c2noc(CCC(=O)NC3CCCC3)n2)c1 | -23.5% (inactive) | 
COc1ccc2cc(C(=O)O)n(CC(=O)c3ccccc3)c2c1 | 12.2% (inactive) | 
CCOc1ccc(C)cc1S(=O)(=O)NC1CCCCCC1 | 10.5% (inactive) | 
Cc1ccc2nc(SC(C)C(=O)NCc3ccco3)[nH]c2c1 (centres undefined) | -9.56% (inactive) | 
CCO[C@H]1OC(C(=O)NCc2ccccc2)=C[C@@H](c2coc3ccccc3c2=O)[C@@H]1CCCO |  | 9.2 µM (active)
CC(=O)c1cc2c(cc1N)OCO2 | -20.4% (inactive) | 
COCCN(C(=O)CC1CCCCC1)c1c(N)n(CC(C)C)c(=O)[nH]c1=O | 0.685% (inactive) | 
Nc1nonc1-n1nnc(C(=O)N/N=C/c2cc(Br)ccc2O)c1CSC1=NCCS1 |  | 6.51 µM (active)
CCc1cc2c(NC3CCCC3)ncnc2s1 |  | 4.61 µM (active)
O=C(c1ccc(F)cc1)c1cn(Cc2ccc(F)cc2)c2cc3c(cc2c1=O)OCCO3 | -19.6% (inactive) | 
CN(c1ccccc1)S(=O)(=O)c1cccc(NC(=O)Cc2ccc(Cl)cc2)c1 |  | 23.1 µM (active)
O=C(c1ccc(Cl)cc1)c1cnc(Nc2ccccc2)s1 | -8.04% (inactive) | 
COc1cc(F)c(C2=CC(=O)CC(C)(C)C2)cc1F | -29.6% (inactive) | 
Cc1cccc(N2CCN(C(=O)c3ccc4c(c3)CCN4S(=O)(=O)c3ccccc3)CC2)c1C |  | 6.51 µM (active)
CC(=O)c1ccc(NC(=O)c2ccc(-n3cncn3)c([N+](=O)[O-])c2)cc1 | -26.5% (inactive) | 
CCOCCCNC(=O)C(NC(=O)c1ccccc1O)c1ccccc1 (centres undefined) | -7.83% (inactive) | 
CN1CCN(S(=O)(=O)c2ccc3[nH]cc(C(=O)O)c(=O)c3c2)CC1 | -1.96% (inactive) | 
CN(C)c1ccc(/C=C/c2c3ccccc3nc3ccccc23)cc1 |  | 12.6 µM (active)
Cc1cccc(-n2nc3c(c2NC(=O)c2ccc(Br)o2)CSC3)c1C | -18.1% (inactive) | 
COCCNC(=O)C(OC(=O)c1cccs1)c1ccc(F)cc1 (centres undefined) | -11.5% (inactive) | 
CC1(C)O[C@@H]2[C@H](O1)[C@@H](CO)O[C@H]2n1c(N2CCCCC2)nc2c(N)ncnc21 | -5.36% (inactive) | 

Compound | activity change, negative = growth inhibition | Potency
CCOC(=O)CCCNC(=O)CN1C(=O)NC(CCc2ccccc2)C1=O (centres undefined) | 1.07% (inactive) | 
Nc1ccccc1-c1nc2ccncc2[nH]1 | 5.85% (inactive) | 
O=C(CSc1nnc(-c2ccncc2)n1-c1ccc(Cl)cc1)Nc1ccc(C(=O)O)cc1 | -9.17% (inactive) | 
COc1ccc2c(c1)NC(=O)C2CC(=O)N1CCOc2c(cc(-c3cnc4ccccc4c3)cc2OC)C1 (centres undefined) |  | 18.4 µM (active)
C=CCN(C(=O)Nc1ccc2oc(C)nc2c1)c1ccccc1 |  | 20.6 µM (active)
N#CCCCn1c(O)c(N=NC(=O)C(O)c2ccccc2)c2ccccc21 (centres undefined) | 13.4% (inactive) | 
O=C(/C=C/c1ccc(Cl)c([N+](=O)[O-])c1)c1ccc(O)cc1 |  | 4.61 µM (active)
O=C(c1ccc(CS(=O)Cc2ccccc2Cl)o1)N1CCN(c2ccccc2)CC1 (centres undefined) |  | 20.6 µM (active)
NS(=O)(=O)c1ccc(NC(=O)/C=C/c2ccccc2Cl)cc1 | -8.85% (inactive) | 
O=C(NCc1ccco1)C(=O)c1cn(CC(=O)N2CCCCCC2)c2ccccc12 | -8.99% (inactive) | 
O=C(Nc1ccc(N2CCN(C(=O)c3cccs3)CC2)cc1)c1cccnc1Cl | 1.55% (inactive) | 
C=CC1C(OC2OC(CO)C(O)C(O)C2O)OC=C(C(=O)OC)C1CC1CC(=O)CC(CC(=O)CCc2ccc(O)cc2)O1 (centres undefined) | -16.7% (inactive) | 
CCCC1NC(=S)NC(C)=C1C(C)=O (centres undefined) | 5.2% (inactive) | 
COc1ccc(OC)c(CNC(=O)Cn2nc(C)c3c(C)n(-c4ccc(C)cc4)nc3c2=O)c1 |  | 16.4 µM (active)
Cc1cc(C(=O)CC#N)c(C)n1CC(F)(F)F | -20.7% (inactive) | 
Cc1c(NC(=O)Nc2ccc(F)c(Cl)c2)c(=O)n(-c2ccccc2)n1C | -1.88% (inactive) | 
COCCCN(C(=S)Nc1c(C)cc(C)cc1C)C(C)c1ccncc1 (centres undefined) | -2.19% (inactive) | 
O=C(CCS(=O)(=O)c1cccc2nonc12)NCCc1ccccc1Cl | -17.1% (inactive) | 
CCC(=O)c1ccc(OCC(O)Cn2nc(C)c(C(C)=O)c2C)cc1 (centres undefined) | -0.93% (inactive) | 
COc1ccc(OC(C)C(=O)Nc2cccnc2)cc1 (centres undefined) | 4.05% (inactive) | 
O=[N+]([O-])c1ccccc1OCCCCN1CCCCC1 | -6.91% (inactive) | 
CCN(CC)S(=O)(=O)c1ccc2nc(CSc3nnnn3-c3ccc(O)cc3)[nH]c2c1 | -27.3% (inactive) | 
COc1ccc(NC(=O)c2ccccc2CC[N+](=O)[O-])cc1 | 1.08% (inactive) | 
COc1ccc(CCNC(=S)N2CCN(S(=O)(=O)c3ccc(F)cc3)CC2)cc1 | 3.3% (inactive) | 
CCC(C)n1[nH]c(=O)cc1N (centres undefined) | -7.43% (inactive) | 
O=C(OCC(=O)N1CCc2ccccc21)C1CCCN1S(=O)(=O)c1ccc(Cl)cc1 (centres undefined) | -9.63% (inactive) | 

Reference: PubChem BioAssay AID686978 (National Center for Advancing Translational Sciences (NCATS), 2013)
